MITF inh: blocks human microphthalmia-associated transcription factor; O75030; AlphaScreen MITF homodimerization, bead proximity signal; inhibition, % at 2.6 µM; actives 0.91% (n = 650,000); AID 1259374; in the data active means inhibition above about 50%
TEAD-YAP inh: TEAD-YAP interaction inhibition; AID 1259422; actives 1.4% (n = 640,000); HEK-TIYL cells, TEAD-Gal4/YAP UAS-luciferase luminescence; inhibition, % at 9.12 µM; in the data active means inhibition above about 32%
FBW7 activator: human FBW7 E3 ligase activation, primary screen | AlphaScreen FBW7–phospho-cyclin E peptide binding, activator screen | normalized activity (activation), % at 26.1 µM | actives 0.13% (n = 650,000); in the data active means normalized activity above about 1.9%;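 further: purified mutant Fbw7 with reduced substrate affinity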
GPR151 activ: activators of human GPR151 | Q8TDV0 | PathHunter beta-arrestin GPR151 cells, luminescence | activation, % at 11.2 µM | actives 1% (n = 650,000); in the data active means activation above about 4.9%
Target sequence (Q8TDV0 whole entry, looked up): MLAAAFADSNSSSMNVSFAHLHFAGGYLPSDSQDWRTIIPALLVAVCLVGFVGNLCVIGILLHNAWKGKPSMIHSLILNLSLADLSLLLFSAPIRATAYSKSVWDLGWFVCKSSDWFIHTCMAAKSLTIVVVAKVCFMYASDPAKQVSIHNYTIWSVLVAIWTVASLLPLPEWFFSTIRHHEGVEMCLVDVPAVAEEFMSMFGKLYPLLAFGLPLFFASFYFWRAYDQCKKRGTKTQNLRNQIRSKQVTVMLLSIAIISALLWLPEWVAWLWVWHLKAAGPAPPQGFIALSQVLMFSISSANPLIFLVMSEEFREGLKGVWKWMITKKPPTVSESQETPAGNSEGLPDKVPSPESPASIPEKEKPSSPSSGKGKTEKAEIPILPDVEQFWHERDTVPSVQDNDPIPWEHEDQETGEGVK
Each line names hits and unclear results; the compound was inactive in the other large screens. Only some compounds are listed: those with a hit (about 3.5% of all), similar ones and a draw of the others.

Cc1cccc(-c2cc(NCC3CCCO3)ncn2)c1 (configuration not stated)	none
CSc1c(CC(=O)Nc2ccccc2C(F)(F)F)n(C)c2ccc(C)cc12	none
O=c1oc2ccccc2cc1-c1csc(Nc2ccc(Cl)cc2Cl)n1	none
Cc1ccc(/C=C2\SC(=S)N(CCCC(=O)O)C2=O)o1	TEAD-YAP inh 53
N/C(=N\OC(=O)/C=C/c1ccccc1Cl)c1ccccn1	TEAD-YAP inh 73.5
CC1CN(CCOc2ccc3ccccc3c2)CC(C)O1 (configuration not stated)	none
O=c1oc2cc(O)ccc2cc1-c1nnc(Nc2ccc(Oc3ccc(Cl)c4ccccc34)c(Cl)c2)s1	none
COC(=O)C1=C(O)/C(=C\c2cc(C)n(-c3cc(Cl)ccc3C)c2C)N=C1C	none
O=C(Nc1ccccc1)c1ccccc1Nc1ccnc(Nc2ccc(N3CCOCC3)cc2)c1	none
COCCCNc1nccn2c(-c3cccc(O)c3)cnc12	TEAD-YAP inh 50.9
Oc1c(C=NC2CCCCCC2)sc2ccccc12	TEAD-YAP inh 38
CCN1CC=C2C(C#N)=C(N)C(C#N)(C#N)C(c3cc(Br)ccc3F)C2C1 (configuration not stated)	none
Cc1cc(C(=O)CSc2nnc3ccccn23)c(C)n1C1CCCCC1	TEAD-YAP inh 60
NCCOc1cc(C(=O)Nc2ccc3[nH]ncc3c2)ccn1	TEAD-YAP inh 72.2
Cc1c(C(=O)Nc2nc3ccccc3s2)sc2nc(C)n(C)c(=O)c12	TEAD-YAP inh 45
Cc1cc(/C=C2/C(=N)N3C=CSC3=NC2=O)c(C)n1-c1ccccc1	TEAD-YAP inh 88
Cn1c(=NC(=O)c2cc(Cl)ccc2[N+](=O)[O-])sc2cc(S(C)(=O)=O)ccc21	none
Cc1c(N=Nc2ccc([N+](=O)[O-])cc2S(=O)(=O)O)co[n+]1[O-]	none
CCNC(=O)CN(c1cc(C(F)(F)F)ccc1Cl)S(C)(=O)=O	none
Nc1nc(-c2ccccc2)cc(N2CCCC2)n1	TEAD-YAP inh 45
Cc1cc2nc(-c3ccc(N)cc3)oc2cc1C	TEAD-YAP inh 83
COc1ccc(C(=O)N/C(=C/c2ccc(Cl)cc2)C(=O)Nc2ccc(C(C)=O)cc2)cc1	none
CCCCc1ccc(-c2nc(Nc3ccc(OCc4ccccc4)cc3)c3ccccc3n2)cc1	TEAD-YAP inh 35
COc1cccc(-c2cc(C(=O)Nc3cc(C)cc(C)c3)c3ccccc3n2)c1	none
O=C(NCc1cccnc1)/C(=C/c1ccc(-c2cccc([N+](=O)[O-])c2)o1)S(=O)(=O)c1ccccc1	none
CCCNc1ccnc2c(-c3cccc(C(=O)O)c3)cnn12	TEAD-YAP inh 102.7
COc1ccc(OC)c(/C=C2\SC(N)=NC2=O)c1	MITF inh 58
COc1cc(NC(=O)c2csc(-c3ccc(C(N)=O)cc3)n2)cc(OC)c1OC	TEAD-YAP inh 36
CCOc1ccccc1NC(=O)CSc1nc2cc3c(cc2cc1C#N)OCCO3	TEAD-YAP inh 53
COc1ccc2c(c1)CCc1cnc(-n3ncc(C(=O)NCc4ccccn4)c3C)nc1-2	none
Oc1ccc(CCNc2nc(Nc3cnccn3)nc3c2ncn3-c2ccsc2)cc1	TEAD-YAP inh 66
NC(=S)N/N=C/c1c2ccccc2cc2ccccc12	none
c1ccc(Nc2nc3nonc3nc2N2CCCCCC2)cc1	TEAD-YAP inh 37
CC(C)N(CCNc1nc(Nc2cnccn2)nc2c1ncn2-c1ccsc1)C(C)C	TEAD-YAP inh 39
C(=N\Nc1nnc2c(n1)[nH]c1ccccc12)/c1ccc(N2CCOCC2)cc1	none
CCc1c(C)sc(NC(=O)c2ccc(Cl)c([N+](=O)[O-])c2)c1C(N)=O	none
CC(=O)NC1C(OCc2ccccc2)OC(C(=O)O)C(OC(C)=O)C1OC(C)=O (configuration not stated)	none
Cc1cc(C)nc(NS(=O)(=O)c2ccc(NC(=O)CC(NC(=O)C(F)(F)F)c3ccccc3)cc2)n1 (configuration not stated)	none
N#CC1=C(N)Oc2cc(N)ccc2C1c1cccnc1 (configuration not stated)	none
Cc1ccc(C(=O)c2c(C)[n+](-c3ccccc3)c3scc(C)n23)cc1	TEAD-YAP inh 34
CCN1CCN(S(=O)(=O)c2cc(C(=O)Nc3ccc(Oc4ccccc4)cc3)ccc2F)CC1	TEAD-YAP inh 66
CCOC(=O)c1cnc2ccc(OCC)cc2c1NCCCN(CC)CC	TEAD-YAP inh 33
Cc1nc(NC(C)c2ccccc2)cc(-c2ccccn2)n1 (configuration not stated)	TEAD-YAP inh 36.1
COC(CN(C)C(=O)c1c(C)nc2sccn12)OC	none
Cc1cc(C)c(N(C(=O)CCl)C(=O)C2CCCN2C(=O)CCl)c(C)c1 (configuration not stated)	TEAD-YAP inh 32

Source: PubChem BioAssay
